Experimental data taken from the supplement of paper PMC10646978.
± gives the standard deviation.

Columns and labels:
Settings in all cases: modulator concentration 10 µM
[1] = test system: RAW-Dual (murine macrophage reporter line); assay: NF-kB reporter (SEAP) activity fold change vs agonist alone; higher = enhanced NF-kB activity
Summary of the method: (§1)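 Compound reached 10 μM final in each well by pin transfer, onto RAW-Dual murine macrophage reporter cells seeded at 50 000 per well in 384-well plates. After 1 hour at 37 °C, the cells were stimulated overnight with a PRR agonist. SEAP in the supernatant was read with QUANTI-Blue at 620 nm absorbance for NF-κB, and Lucia luciferase was read with QUANTI-Luc luminescence for IRF. Each signal was turned into fold change against the mean agonist-only control on the same plate, and two replicate plates were averaged with propagated errors.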

[2] = test system: RAW-Dual (murine macrophage reporter line); assay: IRF reporter (Lucia luciferase) activity fold change vs agonist alone; higher = enhanced IRF activity
Summary of the method: as §1

[3] = test system: RAW-Dual (murine macrophage reporter line); assay: viability score (confluency relative to resting cells, overnight) (fraction); higher = more viable, active = viable (0.7 or more)
Summary of the method: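 Compound was added at a final 10 μM to RAW-Dual macrophages in 384-well plates and left overnight. Confluency was imaged with IncuCyte, and two masks were generated in IncuCyte software over all imaged wells. Each viability score is confluency relative to resting cells, and a compound met the cutoff only when both masks were above 70% of resting cells.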

[4] = agonist: CpG ODN 1826 0.5 ug/mL

SMILES | NF-kB reporter [1, 4] | NF-kB reporter ([1]; agonist: LPS 0.1 ug/mL) | NF-kB reporter ([1]; agonist: MPLA […]) | IRF reporter ([2]; agonist: 3'3'-cGAMP 10 ug/mL) | IRF reporter ([2]; agonist: LPS 0.1 ug/mL) | IRF reporter ([2]; agonist: MPLA […]) | viability score [3]
Br.COc1ccc2c3c1OC1CC(O)C=CC31CCN(C)C2 (configuration not stated) | 1.06 ± 0.082 | 0.892 ± 0.095 | 1.04 ± 0.1 | 1 ± 0.04 | 1.34 ± 0.18 | 1.43 ± 0.27 | 0.999 (active)
Cl.NCc1ccc(S(N)(=O)=O)cc1 | 0.998 ± 0.097 | 0.965 ± 0.047 | 0.998 ± 0.078 | 0.964 ± 0.058 | 0.962 ± 0.038 | 0.928 ± 0.13 | 1 (active)
Cn1ncc(Cl)c1-c1cc(C(=O)N[C@H](CN)Cc2ccc(F)c(F)c2)oc1Cl | 1.13 ± 0.34 | 1.49 ± 0.11 | 1.48 ± 0.14 | 0.363 ± 0.014 | 0.597 ± 0.064 | 0.827 ± 0.079 | 0.661 (inactive)
COc1ccc(C(=O)Oc2ccc(-c3ccc(C)cc3)cc2)cc1OC | 0.744 ± 0.058 | 0.892 ± 0.042 | 1 ± 0.09 | 0.957 ± 0.069 | 1.22 ± 0.09 | 1.27 ± 0.15 | 0.996 (active)
CC(=O)Nc1ccc(C(=O)CSc2nnc[nH]2)cc1 | 0.771 ± 0.06 | 0.877 ± 0.072 | 1.01 ± 0.087 | 0.916 ± 0.045 | 1.33 ± 0.086 | 1.47 ± 0.14 | 1.01 (active)
COC(CNS(=O)(=O)c1ccccc1Br)c1ccc(C)s1 (configuration not stated) | 1.04 ± 0.1 | 1.05 ± 0.095 | 1.13 ± 0.086 | 0.86 ± 0.082 | 0.965 ± 0.058 | 0.854 ± 0.098 | 0.997 (active)
N#Cc1c(N=Cc2ccc(Br)cc2)sc2c1CCCC2 | 0.782 ± 0.075 | 1 ± 0.067 | 0.964 ± 0.033 | 0.896 ± 0.14 | 0.96 ± 0.041 | 1 ± 0.077 | 1 (active)
N#Cc1nc(-c2ccc(COc3ccccc3)o2)oc1N1CCCCC1 | 1.07 ± 0.06 | 1.24 ± 0.077 | 1.12 ± 0.069 | 1.27 ± 0.071 | 1.53 ± 0.1 | 1.3 ± 0.14 | 0.981 (active)
CCN(C=Nc1sc2c(c1C#N)CC(C)(C)NC2(C)C)CC | 0.759 ± 0.059 | 0.93 ± 0.054 | 0.901 ± 0.093 | 0.969 ± 0.044 | 1.24 ± 0.071 | 1.29 ± 0.22 | 0.992 (active)
Cc1nc(Nc2ncc(C(=O)Nc3c(C)cccc3Cl)s2)cc(N2CCN(CCO)CC2)n1.Cl | 0.802 ± 0.035 | 1.01 ± 0.12 | 1.06 ± 0.067 | 0.976 ± 0.048 | 1.22 ± 0.28 | 1.34 ± 0.45 | 1 (active)
COC(=O)C1=C(C)NC(C)=C(C(=O)O[C@@H]2CCCN(Cc3ccccc3)C2)[C@@H]1c1cccc([N+](=O)[O-])c1 [Prestw-1766] | 0.317 ± 0.025 | 0.731 ± 0.069 | 0.717 ± 0.071 | 0.412 ± 0.043 | 1.1 ± 0.14 | 0.886 ± 0.21 | 1.07 (active)
CCCCCCCCCCC[C@@H](C[C@@H]1OC(=O)[C@H]1CCCCCC)OC(=O)[C@H](CC(C)C)NC=O | 1.1 ± 0.083 | 0.92 ± 0.058 | 1.02 ± 0.044 | 1.04 ± 0.23 | 0.927 ± 0.048 | 0.923 ± 0.12 | 1 (active)
CC(=O)Oc1ccc(C(=O)Nc2ccccc2Br)cc1 | 0.856 ± 0.068 | 1.01 ± 0.092 | 0.877 ± 0.066 | 0.953 ± 0.049 | 1.08 ± 0.2 | 0.904 ± 0.26 | 0.992 (active)
CC(C)c1cc(C(=O)N2Cc3ccc(CN4CCN(C)CC4)cc3C2)c(O)cc1O | 0.0684 ± 0.0053 | 0.106 ± 0.0088 | 0.311 ± 0.052 | 0.509 ± 0.3 | 0.971 ± 0.37 | 0.991 ± 0.44 | 0.762 (active)
CCn1nnc2c(NCCc3c[nH]c4ccccc34)ncnc21 | 0.961 ± 0.042 | 1.09 ± 0.1 | 1.09 ± 0.058 | 0.768 ± 0.043 | 1.05 ± 0.15 | 1.11 ± 0.32 | 0.958 (active)
CO[C@@]12[C@H](COC(N)=O)C3=C(C(=O)C(C)=C(N)C3=O)N1C[C@@H]1N[C@@H]12 | 2.4 ± 0.14 | 1.47 ± 0.1 | 2.16 ± 0.18 | 1.21 ± 0.069 | 1.42 ± 0.099 | 1.24 ± 0.24 | 0.644 (inactive)
Cc1ccc(-c2cc(NC(=O)c3ccc([N+](=O)[O-])cc3)[nH]n2)cc1 | 1.43 ± 0.11 | 1.04 ± 0.059 | 1 ± 0.061 | 0.869 ± 0.066 | 1.78 ± 0.3 | 1.82 ± 0.13 | 0.971 (active)
COC1CCN(c2ccc(C(=O)N3CC(n4cc(COc5ccccc5)nn4)C3)cc2)C1 (configuration not stated) | 1.17 ± 0.099 | 1.13 ± 0.1 | 0.959 ± 0.053 | 0.758 ± 0.043 | 1.12 ± 0.076 | 1.08 ± 0.24 | 0.922 (active)
CC(C)Cn1c(=O)n(C)c(=O)c2[nH]cnc21 | 1.41 ± 0.11 | 1.01 ± 0.055 | 1.08 ± 0.026 | 0.849 ± 0.049 | 0.88 ± 0.12 | 0.884 ± 0.21 | 0.983 (active)
O=C(CCCN1CCN(c2ccccn2)CC1)c1ccc(F)cc1 | 0.595 ± 0.084 | 1.05 ± 0.1 | 0.952 ± 0.056 | 0.924 ± 0.12 | 1.37 ± 0.12 | 1.15 ± 0.12 | 0.977 (active)
Cl.O=C1Cc2cc(CCN3CCN(c4nsc5ccccc45)CC3)c(Cl)cc2N1 | 0.0947 ± 0.013 | 1.06 ± 0.24 | 0.85 ± 0.059 | 0.646 ± 0.027 | 1.24 ± 0.24 | 1.01 ± 0.076 | 0.983 (active)
CC1=C(C(N)=O)C(c2cccs2)NC(=O)N1 (configuration not stated) | 0.974 ± 0.086 | 1.03 ± 0.12 | 0.944 ± 0.034 | 1.01 ± 0.15 | 0.963 ± 0.045 | 0.942 ± 0.063 | 0.999 (active)
Cc1ccc(-c2cc(-c3ccccc3)nc(N3CCOCC3)n2)cc1 | 0.811 ± 0.077 | 1.01 ± 0.075 | 1.1 ± 0.076 | 0.71 ± 0.065 | 1.05 ± 0.047 | 1.17 ± 0.082 | 0.998 (active)
O=C(Cn1cnc(-c2ccc(Cl)cc2)cc1=O)N1CCOCC1 | 1.07 ± 0.29 | 0.924 ± 0.047 | 0.925 ± 0.07 | 0.933 ± 0.032 | 1.09 ± 0.17 | 1.09 ± 0.21 | 1 (active)
COc1ccc(C(=O)N2CC(n3cc(CN4CCCC4=O)nn3)C2)cc1F | 1.19 ± 0.1 | 1.01 ± 0.077 | 1 ± 0.045 | 1.05 ± 0.088 | 1.01 ± 0.067 | 0.952 ± 0.14 | 0.999 (active)
Cl.Cl.OCCOCCN1CCN(C(c2ccccc2)c2ccc(Cl)cc2)CC1 (configuration not stated) | 1.21 ± 0.051 | 1.51 ± 0.12 | 2.68 ± 0.22 | 0.726 ± 0.034 | 1.27 ± 0.25 | 1.45 ± 0.37 | 0.965 (active)
